Screening results from PubChem BioAssay.
FLuc modulator = inhibits or activates purified firefly luciferase, miR-21 counter-screen; P08659; purified FLuc, Km substrates, luminescence inhibition; Potency, µM (top dose mostly 57.5 µM), without a hit: top-dose activity change, negative = inhibition, actives largely listed as inhibitors; 6.9% of 360,000 active; AID 588342;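 further: plate controls were vehicle for no effect and reference inhibitor for full effect; nearly all actives have a fitted effect of over 55% in size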
Target sequence (P08659 whole entry, looked up): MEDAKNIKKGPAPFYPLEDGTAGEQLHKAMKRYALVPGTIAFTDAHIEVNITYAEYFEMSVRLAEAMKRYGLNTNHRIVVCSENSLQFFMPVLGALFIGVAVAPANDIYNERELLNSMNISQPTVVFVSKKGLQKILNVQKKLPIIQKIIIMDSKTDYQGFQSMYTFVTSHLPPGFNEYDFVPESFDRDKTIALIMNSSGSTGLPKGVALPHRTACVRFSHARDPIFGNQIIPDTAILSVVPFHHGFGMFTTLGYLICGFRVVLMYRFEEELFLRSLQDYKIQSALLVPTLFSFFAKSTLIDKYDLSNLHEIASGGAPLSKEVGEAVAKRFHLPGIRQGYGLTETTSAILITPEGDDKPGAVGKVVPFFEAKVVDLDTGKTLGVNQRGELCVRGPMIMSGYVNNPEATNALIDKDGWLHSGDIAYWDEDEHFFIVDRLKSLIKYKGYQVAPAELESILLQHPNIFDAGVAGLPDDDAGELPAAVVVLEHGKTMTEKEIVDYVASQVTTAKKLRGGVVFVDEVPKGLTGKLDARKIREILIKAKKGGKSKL
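Purified P. pyralis luciferase (10nM final) with 10uM D-luciferin and 10uM ATP (Km levels) in 50mM Tris acetate pH 7.5, 10mM Mg acetate, 0.01% Tween-20, 0.05% BSA; qHTS 6-point titration, ~60 µM downward; luminescence read.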
SMN2 splice up = enhancers of SMN2 splice variant expression; HEK293 SMN2-luciferase splicing reporter, luminescence, 30-36 h; Potency, µM (titrated, usually from 46.1 µM), for inactives: at the top dose activity change, positive = activation, most hits filed as activators; 2.8% of 210,000 active; AID 1458; further: % of control where 0% means no effect; nearly all actives have a fitted effect of over 55% in size
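HEK293 cells carry an SMN2 […]–luciferase reporter in which exon 7 inclusion puts luciferase in frame. Cells were plated 10-12 h before compound addition, then incubated 30-36 h at 37C. ONE-Glo luminescence was read; sodium butyrate at 4.5 mM final served as control.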
NPC1 promoter act = NPC1 promoter activation; Huh7 NPC1 promoter luciferase reporter, 24 h; Potency, µM (titrated, usually from 9.22 µM), inactives show at the top dose activation, actives largely listed as activators; 2.4% of 320,000 active; further: % of control where 0% means no effect; nearly all actives have a fitted effect of over 60% in size
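Luciferase expression driven by the NPC1 promoter was measured in stably transfected Huh7 cells after a 24 h compound incubation, using a luciferase reagent and a luminescence read.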
Rab9 prom act = activates the Rab9 promoter. Huh7 Rab9 promoter-luciferase reporter, luminescence, 24 h. Potency, µM (doses to about 9.22 µM), without a hit: at the highest dose activation, negative = inhibition, actives largely listed as activators. 2.8% of 320,000 active. AID 485297; further: % of control where 0% means no effect; nearly all actives have a fitted effect of over 60% in size
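Luciferase signal after 10 min detection reagent at ambient indicates Rab9 promoter upregulation; stably transfected Huh7 cells were treated 24 h with compound in DMSO at 37 °C, 5% CO2.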
uPA surface inh = cell surface uPA generation inhibition. 0.31% of 330,000 active. AID 540303. cell surface uPA generation assay, qHTS. Potency, µM (series often up to 38.3 µM), inactives show at the highest dose activity change, negative = inhibition, hits mostly inhibitors; active means well fitted inhibition curve with a large enough effect; inconclusive means small, poorly fitted or top-dose-only effect; inactive means no such curve, though single readings can be large or run the other way; tested in mouse RAW 264.7 cells; further: on the % scale 0 is the no-effect control and ±100 the full control effect; nearly all actives have a fitted effect of over 55% in size
ELG1 genotoxic = genotoxicity induction in ELG1-luciferase HEK293T cells; HEK293T ELG1-luciferase reporter, luminescence, 16 h; Potency, µM (titrated, usually from 46 µM), inactives show at the top dose activity change, positive = activation, hits mostly activators; 1.3% of 330,000 active; AID 504466; further: % of control where 0% means no effect; nearly all actives have a fitted effect of over 60% in size
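HEK293T cells expressing luciferase-tagged ELG1 were exposed to compound or DMSO vehicle for 16 hr at 37 °C and 5% CO2. Luciferase activity was then measured with ONE-Glo after 30 min at room temperature.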
* hit, by the source's call; ? = inconclusive; . = no result given. Only some compounds are listed: those with a hit (about 7.3% of all), similar ones and a draw of the others. Unless noted, the call rests on the fitted dose curve; in most records, active means well fitted curve in the direction sought with a large enough effect; inconclusive means small, poorly fitted or top-dose-only effect, or another doubt; inactive means no such curve, though single readings can be large; an effect the other way counts as inactive or inconclusive. Potency means the concentration at half of the fitted maximal effect.

SMILES	FLuc modulator	SMN2 splice up	NPC1 promoter act	Rab9 prom act	uPA surface inh	ELG1 genotoxic
COc1cc(OC)cc(C(=O)Nc2cccc(C(C)=O)c2)c1	?	10%	15%	18%	-6%	?
CCCCc1ccc(-c2nc(NC(=O)C3C4CCC(O4)C3C(=O)O)sc2C)cc1 (centres undefined)	21µM*	-13%	16%	12%	.	16µM*
Clc1ccc(/C=C/c2nc3ccccc3[nH]2)cc1	0.076µM*	0.79µM*	0.1µM*	0.2µM*	-15%	0.58µM*
O=C(CCCl)N1CCN(c2nc(-c3ccccc3)cs2)CC1	15µM*	.	?	?	-7%	14%
COc1cccc(-c2cc(C(=O)Nn3cnnc3)c3ccccc3n2)c1	0.95µM*	-1%	16%	23%	?	5%
O=C(Nc1ccccc1)c1ccn[nH]1	11µM*	13µM*	3.5µM*	2.5µM*	-1%	?
O=C(/C=C/c1ccc([N+](=O)[O-])cc1)c1cccs1	-17%	.	-1%	12%	3%	5%
Cc1nn(CC(=O)N(C)c2c(N)n(Cc3ccccc3)c(=O)[nH]c2=O)c(C)c1[N+](=O)[O-]	5%	.	0%	0%	0%	-4%
COc1ccc(NC(=O)N2CCCC3(CCN(S(=O)(=O)c4ccccc4)CC3)C2)cc1	.	-7%	.	.	.	.
COc1ccc(OC)c2nc(-c3ccc4c(c3)OCO4)ccc12	1.9µM*	.	1.4µM*	1.4µM*	-3%	4.6µM*
CCOC(=O)c1ccc(NC(=O)Nc2ccon2)cc1	19µM*	.	16%	-9%	-79%	7.3µM*
CCOc1ccc(-n2c(SCC(=O)Nc3ccc(CC)cc3)nc3c(oc4ccccc43)c2=O)cc1	2%	-4%	.	.	.	.
O=C(NCCN1CCOCC1)c1sc2cc(Cl)ccc2c1Cl	-16%	.	1%	0%	6%	16%
COc1cccc(/C=C/c2[nH]c(=O)[nH]c(=O)c2[N+](=O)[O-])c1O	17µM*	.	1%	6%	-9%	0%
CCOc1ccccc1C(=O)N(Cc1cccs1)c1ccc(Cl)cc1	-6%	.	.	.	.	.
Fc1ccc(-c2ccc(Nc3cccc(F)c3)nn2)cc1	?	.	?	?	-5%	6%
Cc1ccc2[nH]c(=O)c(CN(C)C(=O)c3cccs3)cc2c1	-7%	-9%	9%	-1%	-2%	7%
COc1ccc(CNC(=O)C2CCCN(S(=O)(=O)c3ccc4c(ccn4C)c3)C2)c(OC)c1 (centres undefined)	0%	.	.	.	.	.
COCCN(CCOC)C(=O)c1ccc(CSc2nc3ccccc3s2)cc1	17µM*	.	27%	17%	2%	12%
C(=N\N=C\c1cccnc1)/c1cccnc1	?	-5%	1%	5%	0%	2%
CC(=O)CSc1nc2cc3c(cc2cc1C#N)OCCO3	0.67µM*	.	3.2µM*	?	-4%	?
C=CC(=O)OCCCCCCOC(=O)C=C	.	-9%	.	.	.	.
CCC(=O)Nc1cccc(NC(=S)NC(=O)c2cccs2)c1	6µM*	28µM*	?	?	2%	?
COc1cc(/C=C/c2nc3ccccc3c(=O)[nH]2)cc(Br)c1O	-3%	.	12%	3%	0%	1%
COc1ccc2cc(CCOC3CCCCO3)ncc2c1 (centres undefined)	2.7µM*	.	0.32µM*	0.5µM*	-21%	?
SMILES	FLuc modulator	SMN2 splice up	NPC1 promoter act	Rab9 prom act	uPA surface inh	ELG1 genotoxic
O=C(CSc1nc2ccccc2nc1Cc1ccc(Cl)cc1)NCCc1ccccc1	-5%	.	.	.	.	.
Cc1ccc(-n2c(C)cc(/C=N/Nc3ccc([N+](=O)[O-])cn3)c2C)cc1	0%	-9%	2%	3%	1%	1%
CCCCCN1C(C(=O)c2ccccc2)=C(NC(=O)c2ccc(OC)cc2)c2ccccc2S1(=O)=O	1%	-13%	.	.	.	.
Oc1ccc(N=Nc2ccc3c(c2)OCCO3)c2ncccc12	5.4µM*	.	-23%	-27%	?	?
CC(CCc1ccccc1)NC(=O)Cn1cccc1C(=O)c1ccccc1 (centres undefined)	1%	.	0%	-1%	-1%	-4%
Cc1ccc(N=Nc2c(O)[nH]c3ccc(F)cc23)cc1	?	.	3.2µM*	2.8µM*	0%	?
CCC(C)(C)NC(=O)Cn1c(=O)ccc2cc(S(=O)(=O)N3CCC(C)CC3)ccc21	-4%	.	.	.	.	.
c1csc(CSc2nc3ccccc3s2)c1	4.8µM*	?	?	3.5µM*	0%	15µM*
O=C(NCC1CC1)Nc1ccc(Cl)cc1	17µM*	.	?	?	-3%	?
CN(C)c1ccc(NC(=O)c2ccc(N3CCOCC3)nc2)cc1	15µM*	.	22%	16%	-13%	22%
O=C(c1ccco1)n1nc(-c2ccccc2)nc1NCc1ccco1	-8%	?	8%	18%	-4%	7%
Cc1csc(NC(=O)c2cc3c(s2)CCCCC3)n1	0.13µM*	1µM*	0.35µM*	0.5µM*	-20%	0.21µM*
C=CCn1c(C)cc(C(=O)CSc2nnc(NC(C)C)s2)c1C	?	10%	27%	15%	6%	1%
COc1ccc(-c2csc(NC(=O)COC(=O)c3ccco3)n2)cc1	?	13µM*	4µM*	3.2µM*	-5%	?
CC(C)c1ccc(-n2cnn(-c3ncccc3[N+](=O)[O-])c2=O)cc1	3µM*	7.9µM*	1.1µM*	0.89µM*	.	2.3µM*
CC(=O)CC(c1ccccc1)S(=O)(=O)c1ccc(C)cc1 (centres undefined)	0%	5%	-5%	2%	1%	4%
CC(C)c1ccc(OCc2cccc(C(=O)N/N=C/c3cccnc3)c2)cc1	0.85µM*	0.22µM*	0.28µM*	?	-13%	0.46µM*
CCOc1ccccc1N1CC(c2nc3ccccc3n2CCOc2ccc(OC)cc2)CC1=O (centres undefined)	-10%	-1%	.	.	.	.
COc1ccccc1NC(=O)Nc1ccc(CC#N)cc1	21µM*	.	?	?	-3%	?
N#C/C(=C\c1ccc(Cl)cc1)c1nc2ccccc2[nH]1	-18%	7%	.	.	.	.
COc1cc(-c2noc(C)c2/C=C/c2cccc([N+](=O)[O-])c2)cc(OC)c1OC	0%	.	-26%	-24%	0.11µM*	-8%
Cc1ccc(N/C=C2\CCCCC2=O)nc1	21µM*	18%	4%	?	-1%	?
O=C(Cc1ccccc1)Nc1sc2c(c1C(=O)Nc1ccccc1Cl)CCCC2	-17%	-8%	.	.	.	.
